This excerpt belongs to a sample that is enriched for hits.
Calb biofilm kill = kills Candida albicans biofilms; inhibition, % at 6 µM; C. albicans biofilm + clotrimazole, Alamar Blue; actives 0.14% (n = 85,000);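 active = inhibition above 20%; inactive = inhibition below 20%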;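 also: preformed 24 hr biofilms exposed to compound for 48 hr; 0% = biofilm without compound and 100% = blank killed by clotrimazole plus chlorhexidine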
D1 mod = allosteric modulators of human D1 dopamine receptor | AID 641 | HEK293 D1, CRE-luciferase, dopamine EC30 potentiation; actives deviate in either direction | P21728 | B-score at 10 µM | actives 5.9% (n = 58,000);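 active = luminescence count or its row- and column-corrected plate score outside the 99.7% band of the plate's sample wells, on either side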
TNAP act mid DEA = activators of human TNAP at intermediate phosphate acceptor; P05186; purified TNAP, CDP-star luminescence, 100 mM DEA, 30 min; active compounds read high; scale: 0 levamisole-inhibited, 1 vehicle-only enzyme; activation factor at 20 µM; 64,000 tested, under 10 active;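 active = activation factor of at least 2 at 20 µM, relative to controls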
DAT uptake mod = human DAT dopamine uptake with cocaine, either direction | Q01959 | actives 1.3% (n = 110,000) | LLC-PK1 hDAT cells, [14C]-dopamine uptake with cocaine IC80; actives deviate in either direction | B-score at 10 µM;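 active = Z score or B-score, a plate-position-corrected score, falls beyond the plate's 99.7% confidence bounds, in either direction; inactive = both scores lie inside the 99.7% bounds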;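 also: scored against the spread of the other compound wells on the same plate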
Target sequence (Q01959 whole entry, looked up): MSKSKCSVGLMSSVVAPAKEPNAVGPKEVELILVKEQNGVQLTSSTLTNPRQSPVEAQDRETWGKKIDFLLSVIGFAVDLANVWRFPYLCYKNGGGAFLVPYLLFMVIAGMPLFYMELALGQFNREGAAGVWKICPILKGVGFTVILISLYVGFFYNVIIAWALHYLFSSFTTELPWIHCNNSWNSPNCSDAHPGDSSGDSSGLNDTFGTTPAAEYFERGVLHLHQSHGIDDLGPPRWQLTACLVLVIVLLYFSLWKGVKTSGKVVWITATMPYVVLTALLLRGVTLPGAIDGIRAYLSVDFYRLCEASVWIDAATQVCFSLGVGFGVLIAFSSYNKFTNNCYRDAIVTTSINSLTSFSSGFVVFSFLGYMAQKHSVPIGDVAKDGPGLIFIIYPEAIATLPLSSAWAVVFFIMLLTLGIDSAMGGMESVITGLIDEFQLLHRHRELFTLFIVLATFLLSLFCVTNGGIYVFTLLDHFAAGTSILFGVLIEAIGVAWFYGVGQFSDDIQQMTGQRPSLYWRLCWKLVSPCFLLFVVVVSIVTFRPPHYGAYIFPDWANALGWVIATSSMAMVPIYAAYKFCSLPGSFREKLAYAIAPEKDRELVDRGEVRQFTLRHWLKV
PLAP activator = activators of human placental alkaline phosphatase; P05187; purified PLAP enzyme, luminescent substrate read-out; active compounds read high; activation fold at 20 µM; actives 1.2% (n = 96,000); AID 696; in the data active = activation fold above about 2
HePTP inh = blocks human HePTP tyrosine phosphatase; inhibition, % at 20 µM; recombinant HePTP phosphatase activity, OD absorbance; actives 0.64% (n = 110,000); P35236; in the data active = inhibition above about 50%;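 also: plate controls were vehicle for no effect and reference inhibitor for full effect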
Starred values were filed as active, the others as inactive; x = not tested or not shown.

SMILES	Calb biofilm kill	D1 mod	TNAP act mid DEA	DAT uptake mod	PLAP activator	HePTP inh
Cc1ncc(C[n+]2csc(CCOC(=O)C3C4CC5CC(C4)CC3C5)c2C)c(N)n1 (stereo not drawn)	x	x	x	x	x	11
CCOc1ccc(NC(=O)c2c(NC(=O)C(C)(C)C)sc3c2CCC3)cc1	x	x	x	x	x	-12
O=C(O)CCCCCN1C(=O)C(=O)/C(=C(/O)c2ccc(F)cc2)C1c1ccc(O)cc1 (stereo not drawn)	x	x	x	x	x	-1
CSc1nnc(-c2ccccc2N=Cc2c(C)[nH]n(-c3ccc4ccccc4c3)c2=O)c(=O)[nH]1	x	x	x	-0.83	1.1	x
O=C(O)c1ccc2c(c1)C(=O)N(c1ccc(-c3nc4ccccc4c(=O)o3)cc1)C2=O	x	x	x	x	x	15
CCCC(=O)N1CCN(c2nc(CC(C)C)c3c(c2C#N)CCC3)CC1	1	4.1	0.9	2.6*	1.4	4
O=C(COc1ccccc1Cl)NNC(=O)c1ccc(F)cc1	x	x	x	x	x	1
Cc1oc2cc3c(C(=O)OCCN(C)C)c(C)oc3cc2c1C(=O)OCCN(C)C	8	-3.4*	0.8	x	x	10
CCCCNc1ncnc2c1cnn2-c1ccccc1	-1	-3.6*	0.9	1.5	1.1	2
Cn1cnc2c(sc3nc(N4CCOCC4)c4c(c32)CC(C)(C)OC4)c1=O	12	3.6*	1	x	x	5
O=C1CCCC2=C1C(c1ccc(Cl)cc1)C1C(=O)c3ccccc3C1=N2 (stereo not drawn)	x	x	x	2.6*	1.1	-7
N#CC1=C(N)NC(SCC(=O)c2ccc(Cl)cc2)=C(C#N)C12CCCC2	10	x	x	1.1	1.1	104*
CC(Nc1nc(-c2ccc(F)cc2)cs1)c1nc2cc(Cl)c(Cl)cc2n1CCCO (stereo not drawn)	x	x	x	-0.42	x	x
CCOC(=O)Cc1csc(NC(=O)CN2C(=O)c3ccccc3S2(=O)=O)n1	2	-0.034	1.1	-0.73	2.3*	3
Cc1cc(N2CCOCC2)c2c(N)c(Br)cc(C)c2n1	x	0.58	0.9	-0.77	2*	4
O=C(Nc1ccc(Cl)cc1)C1CC2c3ccccc3C1c1ccccc12 (stereo not drawn)	x	x	x	x	x	0
COc1ccc2occ(C(=O)c3coc4ccc(O)c(CN(C)C)c34)c2c1	9	-1.1	1	1.5	1.3	-5
NC(=O)c1oc2ccccc2c1NC(=O)C1CCCCC1	21*	1.7	1	0.63	1.1	4
COc1ccc(-n2ncc3c(NCC(C)C)ncnc32)cc1	x	-4.2*	0.9	0.49	x	6
O=C1c2ccc3c4c(ccc(c24)C(=O)N1/N=C/c1ccco1)CC3	x	x	x	x	x	26
O=C(NCc1ccco1)c1cnn2c(C(F)(F)F)cc(-c3ccccc3)nc12	9	2	1	-0.85	1.1	2
O=S(=O)(c1ccccc1C(F)(F)F)N1CCC(n2cnc3ccccc32)CC1	-4	x	x	2.7*	1.6	x
N#Cc1c(NC(=O)c2nc3ncccn3n2)sc2c1CCCCC2	3	-4.3*	0.8	0.55	1.2	-9
Cc1cccc(C)c1OCc1nnc2c3cnn(C)c3ncn12	0	0.4	0.3	0.87	1.1	-2
O=C(O)c1ccc(COc2ccc(CO)cc2Cl)cc1	6	-0.079	0.9	-0.78	0.8	2
SMILES	Calb biofilm kill	D1 mod	TNAP act mid DEA	DAT uptake mod	PLAP activator	HePTP inh
OC(CN1CCCC1)Cn1c2ccc(Br)cc2c2cc(Br)ccc21 (stereo not drawn)	x	x	x	x	x	-8
Fc1ccc2c(Cl)c(-c3nnc(-c4cccs4)o3)sc2c1	4	-6.4*	1	-0.092	1.1	-5
CC(C)(C)c1ccc(OCC(=O)Nc2ccc(-c3nc4cccnc4o3)cc2)cc1	5	x	x	-0.11	2*	x
O=C(CCCOc1ccccc1)N1CCN(c2ccccn2)CC1	6	-2.9*	0.9	2.4	1.4	0
Cc1ccc(C)n1/N=C1/NC(=O)CS1	5	-0.063	0.9	-3.1*	1.4	7
CC1(C)Cc2c(C#N)c(SCC(=O)c3ccccc3)nc(N3CCOCC3)c2CO1	1	-3.3*	0.8	1.2	1.3	8
N#Cc1nc(-c2ccc([N+](=O)[O-])cc2)oc1NCc1ccccc1	x	x	x	x	x	-8
O/N=C1/CC/C(=N\O)c2nn(-c3ccccc3)nc21	x	0.51	0.9	-8*	0.9	-4
Cc1cccc(C2CC(c3ccc(Cl)cc3)Nc3nc(N)nn32)c1 (stereo not drawn)	8	2	0.8	1.3	1.3	10
C=CCn1c(SCc2nc(N)nc(N(C)C)n2)nnc1-c1cccnc1	1	-6*	0.9	x	1.2	1

Screens from PubChem.
